The record followed here is PubChem BioAssay AID434927 (Sanford-Burnham Center for Chemical Genomics, 2010).

Structures are written as SMILES. Calls of active or inactive are those of the source.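 Rule for the calls: active = inhibition above about 23% in any of six single-dose repeats (limit read from the data); inactive = the rest.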

The target in the test is Intestinal-type alkaline phosphatase (Homo sapiens) (UniProt P09923). As to the kind of experiment: suppression of intestinal alkaline phosphatase activity – biochemical, luminescence, single concentration, uHTS hits, confirmation (AID 434927).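 Note: plate controls were DMSO wells with enzyme for no effect and wells lacking enzyme for full effect.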 As to conditions: purified human IAP, CDP-Star luminescence, 30 min; at 8.3 µM; hits give high values.
Chain of Intestinal-type alkaline phosphatase (Homo sapiens) (P09923 whole entry, looked up): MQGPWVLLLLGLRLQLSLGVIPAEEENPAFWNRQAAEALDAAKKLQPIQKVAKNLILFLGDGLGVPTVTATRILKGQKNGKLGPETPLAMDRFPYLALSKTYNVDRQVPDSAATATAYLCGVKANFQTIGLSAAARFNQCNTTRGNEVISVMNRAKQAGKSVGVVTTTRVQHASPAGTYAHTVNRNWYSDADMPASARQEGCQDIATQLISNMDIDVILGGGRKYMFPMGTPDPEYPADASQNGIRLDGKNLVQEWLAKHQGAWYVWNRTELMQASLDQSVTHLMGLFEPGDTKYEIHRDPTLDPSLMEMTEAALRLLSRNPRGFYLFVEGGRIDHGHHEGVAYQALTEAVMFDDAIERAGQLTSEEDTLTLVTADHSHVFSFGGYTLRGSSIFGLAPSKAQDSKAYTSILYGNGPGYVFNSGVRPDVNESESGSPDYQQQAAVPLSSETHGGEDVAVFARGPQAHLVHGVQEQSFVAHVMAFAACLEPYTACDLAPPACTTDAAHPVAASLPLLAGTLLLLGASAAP
Turning to `O=c1cc(-c2ccccc2)[nH]n1-c1nc2ccccc2[nH]1`, the inhibition – broadly, the relative decrease from the control value, in per cent – was -58.4% (inactive).
Then `CCCOCC(O)CC(CC)C(=O)NNC(=S)Nc1ccccc1` (stereo not drawn), with -138% (inactive); and `COc1ccccc1CCNC(=O)C1CCN(c2nnc(C)c3c(C)n(-c4ccc(C)cc4)nc23)CC1`, with 30.8% (active); and `C=CCN1C(=O)/C(=C\C=C2\N(C)c3ccccc3C2(C)C)SC1=S`, with -267% (inactive).
With `Cc1cc(C(=O)NC2CC(C)(C)Cc3c2cnn3-c2ccccc2)n[nH]1` (stereo not drawn) the figure was 62.1% (active); with `CC(=O)CCc1ccc(Oc2nc(-c3cccnc3)nc3ccccc23)cc1`, 42% (active); with `c1ccc(Nc2ccnc(Nc3ccccc3)n2)cc1`, -43.5% (inactive).
With `CC1=NN(Cc2ccccc2)C(=O)/C1=C\c1ccc(N(C)C)cc1`, the inhibition was 65.6% (active).
With `Cc1cc(C)c2nc(SCC(=O)NNC(=O)c3ccco3)c(C)cc2c1` the figure was -58.7% (inactive); with `CC(NC(=S)NC1CCC(C(C)(C)C)CC1)c1ccccc1` (stereo not drawn), -111% (inactive).
Then `CCOc1cccc(-c2nc(C(N)=O)c3[nH]c(=O)n(-c4cccc(Cl)c4)c3n2)c1O`, with -74.5% (inactive).
Then `CCCCOc1cccc(C2/C(=C(\O)c3ccc4c(c3)OCCO4)C(=O)C(=O)N2CCN2CCOCC2)c1` (stereo not drawn), with -90.6% (inactive); and `O=c1c2c(-c3cccs3)csc2ncn1-c1ccc(Br)cc1`, with -112% (inactive); and `CC(/C=N/NC(=O)CCn1nnc2ccccc21)=C\c1ccccc1`, with -88.8% (inactive).
Take `CCOc1cc(/C=N/NC(=O)C(=O)N/N=C/c2ccc(O)c(OCC)c2)ccc1O`: the inhibition was -47.6% (inactive).
With `CCOC(=O)c1cnc(-n2nc(C)cc2C)nc1NNc1nc(C)cc(C)n1` the figure was 71.7% (active); with `Cc1cc(=O)[nH]c(-n2[nH]c3c(c2=O)CCCC3)n1`, 55.9% (active); with `Cc1ccc(S(=O)(=O)N(CC(=O)Nc2ccc(C)cc2C)C(=O)N2CCN(C)CC2)cc1`, -55.4% (inactive).
Consider `CC(C)(C)N/N=C/c1c(O)n(-c2ccc(Cl)cn2)c(=O)c2ccccc12`, for which the inhibition is -93.3% (inactive).
As for `COc1cccc(/C=N/Nc2nc(-c3cccnc3)nc3ccccc23)c1`, the inhibition is -0.0482% (inactive).
With `Cc1ccc(NC(=O)NNC(=O)c2cc3ccccc3cc2O)cc1` the figure was -69.5% (inactive); with `CCOc1ccccc1CN1CCC(n2nccc2NC(=O)CCc2ccccc2)CC1`, 26.6% (active); with `C=CCN1C(=O)C2(NNc3ccccc3O2)c2ccccc21` (stereo not drawn), -92.8% (inactive).
Regarding `C[C@@H](NC(=O)c1[nH]cnc1C(=O)Nc1ccon1)c1ccccc1`, the inhibition was -80% (inactive).
Consider `Cc1nn(C)c(C(=O)NNC(=S)NCc2ccccc2)c1Cl`, for which the inhibition is -141% (inactive).
Then `O=S(=O)(c1ccccc1)N1CCCC1c1cccs1` (stereo not drawn), with -172% (inactive); and `Oc1ccc(N=Nc2c(O)ccc3ccccc23)cc1`, with -91.9% (inactive); and `O=C(CSc1nc(-c2cccs2)cc(C(F)(F)F)n1)NCc1ccccc1`, with 36.7% (active).
Then `N#CCN1C(=S)N=C(Nc2cccc(Cl)c2)C12CCCCC2`, with -55.5% (inactive); and `CCC(C)(C)C1CCc2[nH]nc(C(=O)N/N=C(\C)c3ccco3)c2C1` (stereo not drawn), with 62.7% (active); and `COc1ccc(C=C2C(=O)c3ccccc3C2=O)cc1O`, with 56.2% (active).
Then `O=C(NN1C(=O)CSC1=S)C(=O)NN1C(=O)CSC1=S`, with 73.8% (active); and `Cc1cc(C)cc(CC(Cc2nc3ccccc3[nH]2)c2nc3ccccc3[nH]2)c1` (stereo not drawn), with -323% (inactive).
